This is part of a sample that, as a whole, favours compounds with a hit. Of some 83,000 tested, about 20% had one in any assay.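 Note: values are percent growth. 100 is the growth of untreated cells, values between 100 and 0 indicate rising inhibition; between -100 and 0 indicates cell death.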 Values without a mark were called inactive. The source made the active and inactive calls. The calls were made as follows: active = growth percent below 10; inactive = the rest.

We go through 28 compounds from PubChem BioAssay (NCI).

The subject of the test is MDA-MB-468 breast. The test is described as follows: NCI-60 one-dose screen, 48 h (100 = growth as untreated, 0 = no growth, -100 = all killed). To be noted: 10 µM unless noted.
As to `O=c1ccn(C2CCCO2)c(=O)[nH]1` (stereo not drawn), the growth is 104%.

Turning to `COc1cc(NCCCN(CC(C)C)CC(C)C)c2ncccc2c1`, the growth is -27.1% (active).

Turning to `CCOC(=O)c1c(N)sc2cc(O)ccc12`, the growth was 131%.

Take `Cn1cc(-c2csc(-c3cn(C)c4ccc(F)cc34)n2)c2cnccc21`: the growth was -49.2% (active).

Take `Oc1ccc2ccccc2c1N=Nc1nccs1`: the growth is -48.6% (active).

Regarding `CC(C)(C)N1CCC1CN` (stereo not drawn), the growth is 97.2%.

For `O=C1C2=C(Nc3cc([N+](=O)[O-])ccc3N2)OC1c1c2ccccc2cc2ccccc12` (stereo not drawn), the growth is 37.3%.

Turning to `CCCCN1CCN(c2ccc3nc(-c4ccc5nc(-c6cc(OC)c(OC)c(OC)c6)[nH]c5c4)[nH]c3c2)CC1`, the growth was 45.7%.

As for `O=C1/C(=C\c2c[nH]c3ccccc23)c2ccccc2N1c1c(Cl)cccc1Cl`, the growth was 8.39% (active).

For the compound `COc1ccc(/C=C(/c2ccccc2)[N+](=O)[O-])c(OC)c1`, the growth is -56.5% (active).

As for `C#C[C@H]1CCCCCC1O` (stereo partly drawn), the growth is 99.3%.

As for `Fc1ccccc1CSc1ncnc2nc[nH]c12`, the growth is 97.6%.

With `O=C(c1ccc(-c2nc(CSc3nc4ccccc4s3)no2)cc1)N1CCSCC1`, the growth was 4.1% (active).

Take `CC1=C(C(=O)OCc2ccccc2)C(c2ccc3c(c2)OCO3)n2c(nc3ccccc32)N1` (stereo not drawn): the growth is 15.8%.

As for `CC(C)=CCC[C@](C)(O)[C@H]1CC[C@]2(C)[C@@H]1CC[C@@H]1[C@@]3(C)CCC(NC(=O)c4ccccc4C(=O)O)C(C)(C)[C@@H]3CC[C@]12C` (stereo partly drawn), the growth was 89.4%.

Take `CCOC(=O)c1[nH]cc2c1CCc1sc(Nc3ccccn3)nc1-2`: the growth was 46.9%.

Regarding `COc1cc(C(=O)O)c(O)c(C(C)(C)C)c1`, the growth is 100%.

`Cc1cc(N(CCCNc2ccnc3cc(Cl)ccc23)Cc2ccco2)nc(Cl)n1`: the growth is 32.4%.

For the compound `COc1ccc(NC(=O)/C=C/c2ccc(Cl)c(Cl)c2)cn1`, the growth is 69.5%.

Turning to `O=[N+]([O-])c1c(F)cccc1Nc1cccc(F)c1`, the growth is 127%.

Turning to `Cc1nc(Nc2cccnc2)sc1C(=O)/C=C/c1ccc(F)cc1`, the growth was 26.7%.

Consider `C1=CC2=CC=C3C=CC=C4C(c5nc6c7ccccc7c7ccccc7c6[nH]5)=CC(=C1)C2C34` (stereo not drawn), for which the growth is 21.9%.

For the compound `C=CCn1c(SCC(=O)Nc2ccc(C(=O)/C=C/c3cc(OC)c(OC)c(OC)c3)cc2)nnc1-c1c[nH]c2ccccc12`, the growth is 37%.

For the compound `CCCCCCCCC(=O)Nc1ccc(O)cc1`, the growth is 100%.

In the case of `COc1cccc(-c2nnc(N)o2)c1`, the growth was 90.3%.

Turning to `CCOC(=O)Nc1ccc2c(c1)C(=O)N(CC)c1ccccc1O2`, the growth was -3.61% (active).

For the compound `O=C(Nc1nc(Cl)nc(Nc2ccc(N3CCOCC3=O)cc2)n1)c1ccc(Cl)s1`, the growth was 68.1%.

Turning to `COC(=O)[C@]12CC[C@@H](C)[C@H](C)[C@@H]1C1=CC[C@@H]3[C@@]4(C)CC(=O)[C@H](O)[C@@](C)(CO)[C@@H]4C(=O)C[C@@]3(C)[C@]1(C)CC2`, the growth is -4.93% (active).
